# Experimental data from PubChem BioAssay (NCATS).
# Several values for one entry are separate records, joined by “and”; a condition that tells them apart may be missing. Equal entries are not always repeated. Inconclusive results are not listed. A call without a number means that no potency is given here. More than one record can exist for a structure, and the calls need not agree. Activity calls are given as the source filed them. Unless noted, calls come from the whole dose curve; as a rule, active = well fitted curve in the direction sought with a large enough effect; inconclusive = small, poorly fitted or top-dose-only effect, or another doubt; inactive = no such curve, though single readings can be large; an effect the other way counts as inactive or inconclusive.
# Key:
# [1] = molecular target: Rap guanine nucleotide exchange factor 4 (Homo sapiens) (UniProt Q8WZA2); experiment: Confirmatory qHTS for antagonist of cAMP-regulated guanine nucleotide exchange factor 4 (EPAC2) (AID 1645885); note: nearly all actives have a fitted effect of over 25% in size; note: potency is the fitted concentration of half-maximal effect
# [2] = NCATS anti-infectives library activity on HEK293 viability as a counter-qHTS vs the C. elegans viability qHTS (AID 1745854);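 note: HEK293 cells exposed to compounds for 24 hr before the viability read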
# Outline: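 Counter-screen for cytotoxicity: HEK293, 24 hr, 37C, compounds up to 41.7 uM final (a dilution series, 1:5). Readout CellTiter-Glo luminescence, 10 min RT. Digitonin control, 83.3 uM final.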
# [3] = molecular target: Glutathione peroxidase 1 (Homo sapiens) (UniProt P07203); experiment: Primary qHTS Assay for Inhibitors of Recombinant Selenoprotein Glutathione Peroxidase 1 (GPX1) (AID 1845191); note: nearly all actives have a fitted effect of over 65% in size; note: potency is the fitted concentration of half-maximal effect
# Outline: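 NADPH consumption tracked by fluorescence at 340/450 nm between t=0 and t=15 min, room temperature. Final mix: 10 nM GPX1, 100 nM glutathione reductase, 1 mM GSH, 0.5 mM NADPH, 0.5 mM cumene hydroperoxide, 0.01% BSA; 30 min compound–enzyme preincubation.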
# [4] = molecular target: Phospholipid hydroperoxide glutathione peroxidase GPX4 (Homo sapiens) (UniProt P36969); experiment: Primary qHTS Assay for Inhibitors of Recombinant Selenoprotein Glutathione Peroxidase 4 (GPX4) (AID 1845192); note: nearly all actives have a fitted effect of over 65% in size; note: potency is the fitted concentration of half-maximal effect
# Outline: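 NADPH consumption followed by fluorescence at 340/450 nm, t=0 and after 15 min at room temperature. Reaction started with cumene hydroperoxide (0.5 mM final) after 30 min compound–GPX4 preincubation; final 200 nM GPX4, 100 nM GR, 1 mM GSH, 0.5 mM NADPH.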
# [5] = Quantitative High-Throughput drug screen in 47 multiple myeloma cell lines against the NCATS MIPE library collection: FR4_PLB cell viability assay (AID 1918924; note: nearly all actives have a fitted effect of over 35% in size; note: potency is the fitted concentration of half-maximal effect)
# Outline: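 Myeloma cells (500 per well) were exposed to MIPE 4.0 compounds by pin transfer and incubated 48 hours at 37C, 5% CO2. Viability was read as ATP by CellTiter-Glo luminescence, normalised to DMSO (100%) and media-only (0%) wells.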
# [6] = molecular target: Catechol O-methyltransferase (Homo sapiens) (UniProt P21964); experiment: Confirmatory Screen for Target Class Profiling of Small Molecule Inhibitors of Methyltransferases (AID 1745852; calls by dose curve); settings: MTase-Glo luminescence, SAH detection, recombinant enzyme; measured here: COMT max response; stronger effect = lower value
# [7] = molecular target: Guanidinoacetate N-methyltransferase (Homo sapiens) (UniProt Q14353); experiment: as above; settings: MTase-Glo luminescence, SAH detection, recombinant enzyme; activity change, negative = inhibition: at 57.3 µM (top of the series) unless noted
# [8] = molecular target: Nicotinamide N-methyltransferase (Homo sapiens) (UniProt P40261); experiment: as above; settings: MTase-Glo luminescence, SAH detection, recombinant enzyme; measured here: NNMT max response; stronger effect = lower value
# [9] = molecular target: Phenylethanolamine N-methyltransferase (Homo sapiens) (UniProt P11086); experiment: as above; settings: MTase-Glo luminescence, SAH detection, recombinant enzyme; measured here: PNMT max response; stronger effect = lower value
# [10] = molecular target: Luciferin 4-monooxygenase (Photinus pyralis) (UniProt P08659); experiment: Primary firefly luciferase (FLuc) qHTS assay for identification of artifact compounds. (AID 1845220); note: nearly all actives have a fitted effect of over 60% in size
# Outline: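 FLuc 10 nM; luciferin 10 uM; ATP 10 uM; Tris-acetate pH 7.6, Mg-acetate 10 mM; 15 min RT preincubation; 5 min reaction; luminescence.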
# [11] = Primary fluorescence-based thiol-reactive (MSTI) qHTS assay for identification of artifact compounds. (AID 1845221);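 note: thiol-reactive compounds lower the probe fluorescence signal; nearly all actives have a fitted effect of over 65% in size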
# Outline: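 Reactivity toward the thiol probe MSTI (4 uM) is scored by fluorescence at Ex/Em 525/598 nm after 1 h at room temperature. Acetyl-MSTI and MSTI define the activity scale.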
# [12] = tested on: Nanoluciferase (engineered Oplophorus gracilirostris luciferase); experiment: Primary Nanoluciferase (NLuc) qHTS assay for identification of artifact compounds. (AID 1845222);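 note: NLuc secreted into diluted conditioned medium of S16 cells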
# Outline: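 NLuc from S16 cell medium (1:55) plus test compounds, 15 min, room temperature. Luminescence after Nano-Glo (1:100) addition, 5 min.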
# [13] = Primary redox qHTS assay for identification of artifact compounds. (AID 1845223)
# Outline: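 Redox-cycling detection via DTT (250 uM final) oxidation coupled to Amplex Red (25 uM)/HRP (250 mU/mL) in HBSS. 15 min preincubation plus 30 min after DTT, room temperature. Ex/Em 525/598 nm; 4-parameter Hill fit against DMSO and 10 uM DA3003.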
# [14] = molecular target: Metallo-beta-lactamase type 2 (Klebsiella pneumoniae) (UniProt C7C422); experiment: qHTS to identify inhibitors of the New Delhi Metallo-beta-lactamase (NDM): assay validation screen against the NCATS LOPAC Collection (AID 1794843);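 note: nitrocefin turnover by NDM-1 measured as 485 nm absorbance at plateau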
# Outline: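 NDM-1 at 2 nM final in 50 mM HEPES pH 7.0, 1 uM ZnSO4, 0.01% Tween20, preincubated with LOPAC compounds pinned in DMSO; 50 uM nitrocefin (stock) added. Hydrolysis read as absorbance at 485 nm in the plateau phase.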
# [15] = NCATS anti-infectives library activity on the primary C. elegans qHTS viability assay (AID 1745855; calls by dose curve; note: potency is the fitted concentration of half-maximal effect)
# Outline: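 GFP read-out by 488 nm laser cytometry at day 0, 3 and 7, gated on object perimeter, area and peak intensity, scored viability of PE254-GFP-FLuc worms exposed to compound in S medium with bacterial capsules at 21 °C.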
# [16] = Viability counterscreen for antagonist of constitutive androstane receptor (CAR) against the NCATS DSHEA and TCM libraries (AID 1794837);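 note: compound exposure lasted 24 h before viability reading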
# Outline: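 Fluorescence from CellTiter-Fluor reports live-cell protease activity in HepG2-CYP2B6-hCAR cells treated for 24 h with substances alongside 48 uM CITCO.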
# [17] = Viability counterscreen for agonist of constitutive androstane receptor (CAR) against the NCATS DSHEA and TCM libraries (AID 1794838);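 note: cells exposed to compound for 24 h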
# Outline: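 In agonist mode, PK11195 is added at 0.75 uM final to HepG2-CYP2B6-hCAR cells dosed with test substances. Cultures incubate 24 h at 37C before a protease-based fluorogenic viability readout.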
# [18] = molecular target: Nuclear receptor subfamily 1 group I member 3 (Homo sapiens) (UniProt Q14994); experiment: Primary qHTS for agonist of constitutive androstane receptor (CAR) against the NCATS DSHEA and TCM libraries (AID 1794839);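 note: HepG2 cells expressing human CAR with a CYP2B6 reporter plus PK11195 antagonist; luciferase reporter luminescence read with ONE-Glo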
# Outline: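 Cells stably carrying hCAR and a CYP2B6 reporter (HepG2 background) are seeded and allowed 5 h to adhere. Substances at multiple concentrations are added alongside 0.75 µM PK11195, and luciferase signal is measured after 24 h.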
# [19] = HepG2 viability counterscreen (readout 2: ATP content) against the NCATS DSHEA and TCM libraries (AID 1794840);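 note: HepG2 cells exposed to substances for about 24 h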
# Outline: (§1)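 Cytotoxicity was assessed in HepG2 cells plated at 1,000 cells/well and exposed for about 24 hours to a concentration series. Protease activity and ATP content were measured sequentially in each well.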
# [20] = HepG2 viability counterscreen (readout 1: protease activity) against the NCATS DSHEA and TCM libraries (AID 1794841);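 note: cells exposed to compounds for about 24 h before the protease read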
# Outline: as §1
# Nicotinamide N-methyltransferase (Homo sapiens), sequence (P40261 whole entry, looked up): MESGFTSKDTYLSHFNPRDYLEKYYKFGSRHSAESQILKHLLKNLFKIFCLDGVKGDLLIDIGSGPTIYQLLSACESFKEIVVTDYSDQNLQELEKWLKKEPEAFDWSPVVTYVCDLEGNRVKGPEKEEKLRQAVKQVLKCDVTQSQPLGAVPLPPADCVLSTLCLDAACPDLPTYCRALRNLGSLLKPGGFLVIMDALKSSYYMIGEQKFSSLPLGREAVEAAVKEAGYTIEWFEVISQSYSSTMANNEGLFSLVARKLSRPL
# Phospholipid hydroperoxide glutathione peroxidase GPX4 (Homo sapiens), sequence (P36969 whole entry, looked up): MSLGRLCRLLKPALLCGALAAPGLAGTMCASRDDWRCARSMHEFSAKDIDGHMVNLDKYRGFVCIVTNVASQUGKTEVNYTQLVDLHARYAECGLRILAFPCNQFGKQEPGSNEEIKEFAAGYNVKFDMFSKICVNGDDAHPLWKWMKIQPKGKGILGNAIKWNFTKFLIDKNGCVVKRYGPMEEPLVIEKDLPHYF
# Rap guanine nucleotide exchange factor 4 (Homo sapiens), sequence (Q8WZA2 whole entry, looked up): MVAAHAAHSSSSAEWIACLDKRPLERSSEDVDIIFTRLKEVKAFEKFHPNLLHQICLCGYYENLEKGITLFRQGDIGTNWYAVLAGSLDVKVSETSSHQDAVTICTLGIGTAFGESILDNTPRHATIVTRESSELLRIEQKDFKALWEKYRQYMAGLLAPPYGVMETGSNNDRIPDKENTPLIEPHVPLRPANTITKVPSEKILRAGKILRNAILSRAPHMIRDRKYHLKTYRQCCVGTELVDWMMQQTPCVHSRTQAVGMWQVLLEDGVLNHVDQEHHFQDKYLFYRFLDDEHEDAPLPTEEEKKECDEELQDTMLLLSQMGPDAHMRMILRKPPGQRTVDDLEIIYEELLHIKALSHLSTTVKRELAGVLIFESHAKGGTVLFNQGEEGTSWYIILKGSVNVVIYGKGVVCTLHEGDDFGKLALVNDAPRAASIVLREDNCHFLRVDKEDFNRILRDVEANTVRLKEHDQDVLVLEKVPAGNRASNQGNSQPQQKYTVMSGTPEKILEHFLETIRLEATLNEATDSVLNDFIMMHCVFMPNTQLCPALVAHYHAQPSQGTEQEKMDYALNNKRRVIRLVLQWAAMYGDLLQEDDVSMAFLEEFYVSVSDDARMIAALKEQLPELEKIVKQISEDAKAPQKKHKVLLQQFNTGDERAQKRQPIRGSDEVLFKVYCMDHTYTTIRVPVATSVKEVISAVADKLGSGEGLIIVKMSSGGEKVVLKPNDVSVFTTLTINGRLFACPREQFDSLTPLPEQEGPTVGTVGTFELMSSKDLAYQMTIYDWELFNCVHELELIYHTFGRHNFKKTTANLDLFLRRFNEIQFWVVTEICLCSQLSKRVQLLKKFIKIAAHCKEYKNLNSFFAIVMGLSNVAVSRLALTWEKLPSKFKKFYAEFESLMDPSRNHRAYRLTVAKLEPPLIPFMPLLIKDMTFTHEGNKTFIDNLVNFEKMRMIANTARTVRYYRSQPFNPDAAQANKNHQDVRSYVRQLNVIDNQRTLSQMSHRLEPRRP
# Catechol O-methyltransferase (Homo sapiens), sequence (P21964 whole entry, looked up): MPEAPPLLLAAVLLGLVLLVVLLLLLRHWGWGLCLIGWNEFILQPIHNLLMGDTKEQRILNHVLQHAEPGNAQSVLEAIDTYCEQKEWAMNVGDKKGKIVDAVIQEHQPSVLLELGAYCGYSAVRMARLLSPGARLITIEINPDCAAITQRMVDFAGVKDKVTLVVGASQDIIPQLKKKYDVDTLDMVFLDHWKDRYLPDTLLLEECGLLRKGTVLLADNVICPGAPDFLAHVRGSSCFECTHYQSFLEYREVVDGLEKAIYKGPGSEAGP
# Glutathione peroxidase 1 (Homo sapiens), sequence (P07203 whole entry, looked up): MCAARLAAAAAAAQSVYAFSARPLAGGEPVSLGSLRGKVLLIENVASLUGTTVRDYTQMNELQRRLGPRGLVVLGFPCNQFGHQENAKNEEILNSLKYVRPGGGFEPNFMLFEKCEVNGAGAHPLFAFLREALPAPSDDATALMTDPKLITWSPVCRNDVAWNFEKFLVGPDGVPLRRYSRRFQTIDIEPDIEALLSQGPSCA
# Phenylethanolamine N-methyltransferase (Homo sapiens), sequence (P11086 whole entry, looked up): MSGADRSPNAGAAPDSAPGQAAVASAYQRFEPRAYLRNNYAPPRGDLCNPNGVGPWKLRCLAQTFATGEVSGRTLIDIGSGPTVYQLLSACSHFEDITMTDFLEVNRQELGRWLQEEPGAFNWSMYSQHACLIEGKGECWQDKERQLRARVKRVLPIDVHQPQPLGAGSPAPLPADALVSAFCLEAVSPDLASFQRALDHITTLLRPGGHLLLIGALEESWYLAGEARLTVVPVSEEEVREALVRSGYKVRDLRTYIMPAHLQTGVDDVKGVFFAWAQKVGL
# Metallo-beta-lactamase type 2 (Klebsiella pneumoniae), sequence (C7C422 whole entry, looked up): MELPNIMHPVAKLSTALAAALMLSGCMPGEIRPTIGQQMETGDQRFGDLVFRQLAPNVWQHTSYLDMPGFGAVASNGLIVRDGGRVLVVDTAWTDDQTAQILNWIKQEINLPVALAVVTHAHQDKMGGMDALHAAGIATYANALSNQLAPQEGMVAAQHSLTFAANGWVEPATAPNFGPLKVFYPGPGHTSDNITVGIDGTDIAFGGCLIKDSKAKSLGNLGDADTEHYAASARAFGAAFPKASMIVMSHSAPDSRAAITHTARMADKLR
# Nuclear receptor subfamily 1 group I member 3 (Homo sapiens), sequence (Q14994 whole entry, looked up): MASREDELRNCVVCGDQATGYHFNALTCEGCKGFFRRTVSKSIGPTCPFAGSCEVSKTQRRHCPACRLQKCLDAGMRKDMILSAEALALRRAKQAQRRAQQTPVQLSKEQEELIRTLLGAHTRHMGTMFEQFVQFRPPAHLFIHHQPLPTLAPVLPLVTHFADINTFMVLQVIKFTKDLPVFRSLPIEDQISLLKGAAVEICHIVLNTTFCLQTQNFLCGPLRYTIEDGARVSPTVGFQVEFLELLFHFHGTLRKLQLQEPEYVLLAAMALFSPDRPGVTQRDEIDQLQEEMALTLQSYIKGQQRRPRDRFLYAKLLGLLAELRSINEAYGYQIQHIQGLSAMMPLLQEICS
compound,measurement,setting,value
CN1CCN(CCCN2c3ccccc3Sc3ccc(C(F)(F)F)cc32)CC1,Potency,[1],24.8 µM (active) and 44.1 µM (active)
same,outcome,[2],inactive
same,Potency,[3],inactive
same,Potency,[4],inactive
same,Potency,[5],inactive
COc1cc(Nc2ncc3c(n2)-c2ccc(Cl)cc2C(c2c(F)cccc2OC)=NC3)ccc1C(=O)O,activity,[6],0.763%
same,"activity change, negative = inhibition",[7],2.21%
same,activity,[8],-15.5%
same,activity,[9],2.42%
same,Potency,[3],inactive
same,Potency,[4],inactive
same,Potency,[10],inactive
same,Potency,[11],inactive
same,outcome,[12],inactive
same,outcome,[13],inactive
same,Potency,[5],inactive
CCCCCCCc1ccc(CCc2cccc(O)c2C(=O)O)cc1,activity,[6],-2.12%
same,"activity change, negative = inhibition",[7],-1.62%
same,activity,[8],-13.2%
same,activity,[9],1.23%
same,Potency,[3],inactive
same,Potency,[4],20.2 µM (active)
same,Potency,[5],inactive
Cc1ccccc1C(OCCN(C)C)c1ccccc1 (stereo not given),activity,[6],-2.48%
same,"activity change, negative = inhibition",[7],6.46%
same,activity,[8],-5.32%
same,activity,[9],-1.88%
same,outcome,[14],inactive
same,Potency,[3],inactive
same,Potency,[4],inactive
same,Potency,[5],inactive
CC(=O)Oc1ccccc1C(=O)O,outcome,[2],inactive
same,Potency,[3],inactive
same,Potency,[4],inactive
same,Potency,[5],inactive
Nc1nc2[nH]cc(CCc3ccc(C(=O)N[C@@H](CCC(=O)O)C(=O)O)cc3)c2c(=O)[nH]1,outcome,[2],inactive
same,Potency,[3],inactive
same,Potency,[4],inactive
NC(=O)c1ccc(I)c([N+](=O)[O-])c1,outcome,[2],inactive
same,Potency,[3],inactive
same,Potency,[4],inactive
same,Potency,[5],inactive
C[C@]1(c2nc3c(C(N)=O)cccc3[nH]2)CCCN1,outcome,[2],inactive
same,Potency,[3],inactive
same,Potency,[4],inactive
same,Potency,[5],inactive
CCN(CC)CCCC(C)Nc1ccnc2cc(Cl)ccc12 (stereo not given),activity,[6],-0.478%
same,"activity change, negative = inhibition",[7],2.04% [at 9.47 µM]
same,activity,[8],3.54%
same,activity,[9],0.752%
same,outcome,[14],inactive
same,Potency,[3],inactive
same,Potency,[4],inactive
same,"activity change, negative = inhibition",[10],-3.19% [at 11.6 µM] (inactive)
same,"activity change, negative = thiol reactive",[11],-0.305% [at 11.5 µM] (inactive)
same,"activity, negative = inhibition",[12],2.98% [at 11.6 µM] (inactive)
same,redox activity (% of DA3003),[13],-9.33% [at 11.5 µM] (inactive)
same,Potency,[5],inactive
Cc1cnc(Nc2ccc(OCCN3CCCC3)cc2)nc1Nc1cccc(S(=O)(=O)NC(C)(C)C)c1,activity,[6],-12.3%
same,"activity change, negative = inhibition",[7],-4.99%
same,activity,[8],-31.4%
same,activity,[9],-8.53%
same,Potency,[3],inactive
same,Potency,[4],inactive
same,Potency,[10],inactive
same,outcome,[12],inactive
same,Potency,[5],inactive
C#Cc1cccc(Nc2ncnc3cc(OCCOC)c(OCCOC)cc23)c1,Potency,[15],inactive
same,Potency,[3],inactive
same,Potency,[4],inactive
same,Potency,[10],inactive
same,Potency,[11],inactive
same,outcome,[12],inactive
same,outcome,[13],inactive
same,Potency,[5],16.6 µM (active)
CC(C)(Sc1ccc(CCN(CCCCC2CCCCC2)C(=O)NC2CCCCC2)cc1)C(=O)O,Potency,[1],44.1 µM (active) and inactive and 39.3 µM (active)
same,activity,[6],-3.21%
same,"activity change, negative = inhibition",[7],2.53%
same,activity,[8],-46.1%
same,activity,[9],-8.68%
same,Potency,[3],inactive
same,Potency,[4],inactive and 6.4 µM (active)
same,Potency,[10],inactive
same,Potency,[11],inactive
same,outcome,[12],inactive
same,outcome,[13],inactive
COc1cc2c(cc1OC)CN(CCc1ccc(NC(=O)c3cccc4c(=O)c5cccc(OC)c5[nH]c34)cc1)CC2,activity,[6],-13%
same,"activity change, negative = inhibition",[7],-0.294%
same,activity,[8],-75.2%
same,activity,[9],-10.7%
same,outcome,[2],inactive
same,Potency,[3],inactive
same,Potency,[4],inactive
same,Potency,[10],inactive
same,Potency,[11],inactive
same,outcome,[12],inactive
CCCc1nc2c(C)cc(-c3nc4ccccc4n3C)cc2n1Cc1ccc(-c2ccccc2C(=O)O)cc1,outcome,[2],inactive
same,Potency,[3],inactive
same,Potency,[4],inactive
OC[C@H](Cc1ccccc1)Nc1nc(Oc2ccc3c(c2)CCC3)nc2c1ncn2Cc1ccc(-c2ccccc2)cc1,activity,[6],-10.9%
same,"activity change, negative = inhibition",[7],-8.58%
same,activity,[8],-17.3%
same,activity,[9],-16%
same,Potency,[3],inactive
same,Potency,[4],inactive
same,Potency,[5],inactive
CNCc1ccc(-c2[nH]c3cc(F)cc4c3c2CCNC4=O)cc1,activity,[6],-6.4%
same,"activity change, negative = inhibition",[7],-1.39%
same,activity,[8],-24.3%
same,activity,[9],-15.2%
same,outcome,[2],inactive
same,Potency,[3],20.2 µM (active)
same,Potency,[4],11.4 µM (active) and 12.8 µM (active) and 15.8 µM (active)
same,Potency,[10],inactive
same,Potency,[11],inactive
same,outcome,[12],inactive
same,outcome,[13],inactive
same,Potency,[5],inactive
CCc1cncnc1N1CCN(Cc2nc3ccc(C(F)(F)F)cc3[nH]2)CC1,activity,[6],1.23%
same,"activity change, negative = inhibition",[7],5.86%
same,activity,[8],-37.3%
same,activity,[9],-14.9%
same,Potency,[3],inactive
same,Potency,[4],inactive
same,Potency,[10],inactive
same,Potency,[11],inactive
same,outcome,[12],inactive
same,outcome,[13],inactive
COc1ccc2nc(S(=O)Cc3ncc(C)c(OC)c3C)[nH]c2c1 (stereo not given),outcome,[2],inactive
same,Potency,[3],5.08 µM (active) and inactive
same,Potency,[4],11.4 µM (active)
same,Potency,[5],inactive
c1ccc([C@H]2CN3CCSC3=N2)cc1,outcome,[2],inactive
same,Potency,[15],5.15 µM (active)
same,Potency,[3],inactive
same,Potency,[4],inactive
same,Potency,[5],inactive
NC(=O)c1cnccn1,outcome,[16],inactive
same,outcome,[17],inactive
same,outcome,[18],inactive
same,outcome,[19],inactive
same,outcome,[20],inactive
same,Potency,[3],inactive
same,Potency,[4],inactive
same,Potency,[5],inactive
